Results on 23 molecules are retold here after PubChem BioAssay (EPA / NIEHS).

Molecules are shown by their SMILES. Some structures have more than one record in an assay (separate samples or runs), and their calls can disagree. The source made the active and inactive calls. How the source made its calls: active means hit-call score of the fitted dose curve at least 0.9, where 1 is the maximum; inactive means score below 0.9.

Read-out in one assay: CFLAR gene, CFLAR (gene 8837)
In words: LTEA_HepaRG_CFLAR: Life Technologies and Expression Analysis (LTEA) Assay for CFLAR gene using HepaRG (AID 2283455). Particulars: mRNA level, 48 h; actives raise or lower the signal. The gist of the method:
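HepaRG, 48 h exposure, 8-pt conc-response (100 uM top, half-log), 0.5% DMSO vehicle, duplicates. CFLAR expression by qRT-PCR; ACTB/GAPDH/POLR2A normalization; gain or loss fit vs DMSO baseline.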
For the molecule `CNC(=O)/C=C(\C)OP(=O)(OC)OC`, the result was inactive.
`N#Cc1c(Cl)c(Cl)c(Cl)c(C#N)c1Cl`: the AC50 was 50 µM (active).
Turning to `CC1(C)C(C=C(Cl)Cl)C1C(=O)OC(C#N)c1ccc(F)c(Oc2ccccc2)c1` (stereo unspecified), the call was inactive.
Turning to `O=C(NC(=O)c1c(F)cccc1F)Nc1ccc(OC(F)(F)C(F)OC(F)(F)F)c(Cl)c1` (stereo unspecified), the outcome was inactive.
On the same count and under the same terms, in the case of `O=C(Nc1ccccc1)Nc1cnns1` it was “inactive”.
Consider `O=S(=O)(O)C(F)(F)C(F)(F)C(F)(F)C(F)(F)C(F)(F)C(F)(F)C(F)(F)C(F)(F)F`, for which the AC50 is 13.2 µM (active) and the result was inactive.
For `CCc1ccc(C(=O)NN(C(=O)c2cc(C)cc(C)c2)C(C)(C)C)cc1`, the call was inactive.
Same read-out and setting: under `COP(=O)(OC)OC=C(Cl)Cl` stands “inactive”.
For the molecule `CC[C@H](C)[C@H]1O[C@]2(C=C[C@@H]1C)C[C@@H]1C[C@@H](C/C=C(\C)[C@@H](O[C@H]3C[C@H](OC)[C@@H](O[C@H]4C[C@H](OC)[C@@H](O)[C@H](C)O4)[C@H](C)O3)[C@@H](C)/C=C/C=C3\CO[C@@H]4[C@H](O)C(C)=C[C@@H](C(=O)O1)[C@]34O)O2` (tested in a mixture with another compound), the AC50 was 30.2 µM (active).
On to `Clc1ccccc1-c1nnc(-c2ccccc2Cl)nn1`, for which the call was inactive.
Still for that read-out and setting: under `CNC(=O)Oc1ccccc1OC(C)C` stands “inactive”; under `O=C1c2ccccc2C(=O)N1SC(Cl)(Cl)Cl`, “inactive”.
Still for that read-out and setting: under `CCOC1Oc2ccc(OS(C)(=O)=O)cc2C1(C)C` (stereo unspecified) stands “inactive”; under `O=C(O)CCCOc1ccc(Cl)cc1Cl`, “inactive”.
With `CC(C)(C)C(O)/C(=C\c1ccc(Cl)cc1Cl)n1cncn1` (stereo unspecified), the AC50 is 76.6 µM (active).
Regarding `CCOCN(C(=O)CCl)c1c(C)cccc1CC`, the result was inactive.
Take `CCCN(CCOc1c(Cl)cc(Cl)cc1Cl)C(=O)n1ccnc1`: the AC50 was 85.2 µM (active).
For the molecule `Cc1[nH]c(=O)n(C(C)(C)C)c(=O)c1Cl`, the call was inactive.
Still for that read-out and setting: in the case of `CC(C)OC(=O)Nc1cccc(Cl)c1` it was “inactive”.
For the molecule `CCC(C)(NC(=O)c1cc(Cl)c(C)c(Cl)c1)C(=O)CCl` (stereo unspecified), the AC50 is 86.5 µM (active).
`CNC(=O)CSP(=S)(OC)OC`: the molecule was classed as inactive.
On the same count and under the same terms, in the case of `CC1(c2ccc(Oc3ccccc3)cc2)OC(=O)N(Nc2ccccc2)C1=O` (stereo unspecified) it was “inactive”; in that of `CNC(=O)Oc1cccc(N=CN(C)C)c1`, “inactive”.

Read-out in another assay: Forkhead box O1 (FOXO1), FOXO1 (gene 2308)
The assay can be described thus: LTEA_HepaRG_FOXO1: Life Technologies and Expression Analysis (LTEA) Assay for Forkhead box O1 (FOXO1) using HepaRG (AID 2283456). Particulars: mRNA level, 48 h; actives raise or lower the signal. An outline of the steps:
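Readout is FOXO1 transcript level by multiplexed qRT-PCR against three housekeeping genes, curve-fitted in both directions relative to 0.5% DMSO vehicle. Human HepaRG cultures received chemicals for 48 h, up to 100 uM in half-log steps.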
In the case of `CNC(=O)/C=C(\C)OP(=O)(OC)OC`, the molecule was classed as inactive.
As for `N#Cc1c(Cl)c(Cl)c(Cl)c(C#N)c1Cl`, the AC50 is 21.2 µM (active).
Consider `CC1(C)C(C=C(Cl)Cl)C1C(=O)OC(C#N)c1ccc(F)c(Oc2ccccc2)c1` (stereo unspecified), for which the molecule was classed as inactive.
The same measure, in the same setting: in the case of `O=C(NC(=O)c1c(F)cccc1F)Nc1ccc(OC(F)(F)C(F)OC(F)(F)F)c(Cl)c1` (stereo unspecified) it was “inactive”; in that of `O=C(Nc1ccccc1)Nc1cnns1`, “inactive”.
Turning to `O=S(=O)(O)C(F)(F)C(F)(F)C(F)(F)C(F)(F)C(F)(F)C(F)(F)C(F)(F)C(F)(F)F`, the AC50 is 13.3 µM (active) and the molecule was classed as inactive.
With `CCc1ccc(C(=O)NN(C(=O)c2cc(C)cc(C)c2)C(C)(C)C)cc1`, the call was inactive.
Turning to `COP(=O)(OC)OC=C(Cl)Cl`, the molecule was called inactive.
For the molecule `CC[C@H](C)[C@H]1O[C@]2(C=C[C@@H]1C)C[C@@H]1C[C@@H](C/C=C(\C)[C@@H](O[C@H]3C[C@H](OC)[C@@H](O[C@H]4C[C@H](OC)[C@@H](O)[C@H](C)O4)[C@H](C)O3)[C@@H](C)/C=C/C=C3\CO[C@@H]4[C@H](O)C(C)=C[C@@H](C(=O)O1)[C@]34O)O2` (tested in a mixture with another compound), the AC50 is 17.5 µM (active).
On to `Clc1ccccc1-c1nnc(-c2ccccc2Cl)nn1`, for which the molecule was called inactive.
For `CNC(=O)Oc1ccccc1OC(C)C`, the outcome was inactive.
As for `O=C1c2ccccc2C(=O)N1SC(Cl)(Cl)Cl`, the molecule was called inactive.
Consider `CCOC1Oc2ccc(OS(C)(=O)=O)cc2C1(C)C` (stereo unspecified), for which the half-maximal activity concentration (AC50) was 50 µM (active).
Regarding `O=C(O)CCCOc1ccc(Cl)cc1Cl`, the call was inactive.
Take `CC(C)(C)C(O)/C(=C\c1ccc(Cl)cc1Cl)n1cncn1` (stereo unspecified): the AC50 was 89.4 µM (active).
For `CCOCN(C(=O)CCl)c1c(C)cccc1CC`, the result was inactive.
Turning to `CCCN(CCOc1c(Cl)cc(Cl)cc1Cl)C(=O)n1ccnc1`, the concentration at half-maximal activity (AC50) was 88.7 µM (active).
For the molecule `Cc1[nH]c(=O)n(C(C)(C)C)c(=O)c1Cl`, the molecule was classed as inactive.
Still for that read-out and setting: in the case of `CC(C)OC(=O)Nc1cccc(Cl)c1` it was “inactive”.
On the same count and under the same terms, under `CCC(C)(NC(=O)c1cc(Cl)c(C)c(Cl)c1)C(=O)CCl` (stereo unspecified) stands “inactive”; under `CNC(=O)CSP(=S)(OC)OC`, “inactive”.
Take `CC1(c2ccc(Oc3ccccc3)cc2)OC(=O)N(Nc2ccccc2)C1=O` (stereo unspecified): the AC50 is 50.2 µM (active).
On to `CNC(=O)Oc1cccc(N=CN(C)C)c1`, for which the outcome was inactive.

Read-out in the next assay: Forkhead box O3 (FOXO3), FOXO3 (gene 2309)
In words: LTEA_HepaRG_FOXO3: Life Technologies and Expression Analysis (LTEA) Assay for Forkhead box O3 (FOXO3) using HepaRG (AID 2283459). Particulars: mRNA level, 48 h; actives raise or lower the signal. An outline of the steps:
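HepaRG, 48 h post-dose; 8 conc., half-log from 100 uM, 0.5% DMSO, duplicates; serum-free induction medium. Readout: FOXO3 mRNA, TaqMan qRT-PCR, housekeeping-normalized. Bidirectional curve fit vs DMSO baseline.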
`CNC(=O)/C=C(\C)OP(=O)(OC)OC`: the molecule was called inactive.
As to `N#Cc1c(Cl)c(Cl)c(Cl)c(C#N)c1Cl`, the AC50 is 15.2 µM (active).
For `CC1(C)C(C=C(Cl)Cl)C1C(=O)OC(C#N)c1ccc(F)c(Oc2ccccc2)c1` (stereo unspecified), the molecule was classed as inactive.
The same measure, in the same setting: under `O=C(NC(=O)c1c(F)cccc1F)Nc1ccc(OC(F)(F)C(F)OC(F)(F)F)c(Cl)c1` (stereo unspecified) stands “inactive”.
As to `O=C(Nc1ccccc1)Nc1cnns1`, the molecule was classed as inactive.
Still for that read-out and setting: in the case of `O=S(=O)(O)C(F)(F)C(F)(F)C(F)(F)C(F)(F)C(F)(F)C(F)(F)C(F)(F)C(F)(F)F` it was “inactive”; in that of `CCc1ccc(C(=O)NN(C(=O)c2cc(C)cc(C)c2)C(C)(C)C)cc1`, “inactive”; in that of `COP(=O)(OC)OC=C(Cl)Cl`, “inactive”.
Still for that read-out and setting: under `CC[C@H](C)[C@H]1O[C@]2(C=C[C@@H]1C)C[C@@H]1C[C@@H](C/C=C(\C)[C@@H](O[C@H]3C[C@H](OC)[C@@H](O[C@H]4C[C@H](OC)[C@@H](O)[C@H](C)O4)[C@H](C)O3)[C@@H](C)/C=C/C=C3\CO[C@@H]4[C@H](O)C(C)=C[C@@H](C(=O)O1)[C@]34O)O2` (tested in a mixture with another compound) stands “inactive”.
Same read-out and setting: in the case of `Clc1ccccc1-c1nnc(-c2ccccc2Cl)nn1` it was “inactive”; in that of `CNC(=O)Oc1ccccc1OC(C)C`, “inactive”; in that of `O=C1c2ccccc2C(=O)N1SC(Cl)(Cl)Cl`, “inactive”.
As for `CCOC1Oc2ccc(OS(C)(=O)=O)cc2C1(C)C` (stereo unspecified), the molecule was classed as inactive.
On the same count and under the same terms, in the case of `O=C(O)CCCOc1ccc(Cl)cc1Cl` it was “inactive”.
With `CC(C)(C)C(O)/C(=C\c1ccc(Cl)cc1Cl)n1cncn1` (stereo unspecified), the AC50 was 82.3 µM (active).
`CCOCN(C(=O)CCl)c1c(C)cccc1CC`: the outcome was inactive.
On to `CCCN(CCOc1c(Cl)cc(Cl)cc1Cl)C(=O)n1ccnc1`, for which the result was inactive.
For `Cc1[nH]c(=O)n(C(C)(C)C)c(=O)c1Cl`, the AC50 was 50 µM (active).
On to `CC(C)OC(=O)Nc1cccc(Cl)c1`, for which the outcome was inactive.
Still for that read-out and setting: under `CCC(C)(NC(=O)c1cc(Cl)c(C)c(Cl)c1)C(=O)CCl` (stereo unspecified) stands “inactive”.
On the same count and under the same terms, under `CNC(=O)CSP(=S)(OC)OC` stands “inactive”.
Consider `CC1(c2ccc(Oc3ccccc3)cc2)OC(=O)N(Nc2ccccc2)C1=O` (stereo unspecified), for which the AC50 is 4.78 µM (active).
As for `CNC(=O)Oc1cccc(N=CN(C)C)c1`, the result was inactive.
